esBAF inh – inhibitors of esBAF chromatin remodeling in mouse ES cells | actives 2% (n = 350,000) | AID 602393 | reporter increase, % at 12.5 µM | Bmi1-luciferase knock-in reporter, 24 h; 100% = twice the neutral-well signal; in the data active = activation above about 40%;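 note: a rise in the Bmi1 reporter signal indicates esBAF inhibition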
FGF22 binding – binders of recombinant human FGF22 by thermal shift; SYPRO orange fluorescence; percent of sucrose octasulfate shift, DMSO zero; Q9HCT0; activity (Tm shift, normalised), % at 9.99 µM; actives 1.5% (n = 340,000);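 active = mean Tm shift, scaled 0 neutral to 100 positive control, at about 1.3% or above, every replicate too, limit read from the data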
Target sequence (Q9HCT0 whole entry, looked up): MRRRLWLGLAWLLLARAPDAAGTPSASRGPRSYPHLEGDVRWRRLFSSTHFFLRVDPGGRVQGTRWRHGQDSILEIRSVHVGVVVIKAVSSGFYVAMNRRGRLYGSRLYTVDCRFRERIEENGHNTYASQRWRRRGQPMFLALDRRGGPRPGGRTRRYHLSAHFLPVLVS
Wnt bcat act – activates Wnt/beta-catenin signaling in a reporter cell assay | AID 743398 | actives 1.2% (n = 300,000) | activator, plate reader | activation, % at 9.35 µM; in the data active = activation above about 30%, passing the limit was not always enough
AF4-AF9 inh – inhibitors of human MLL-AF4/AF9 interaction | P42568 | AlphaScreen, biotin-AF4 peptide binding to FLAG-AF9 | inhibition, % at 10 µM | actives 0.47% (n = 350,000);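 active = every replicate reaching a set inhibition limit, whatever the replicate mean, cut at about 25% in these data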
SMARCA2 activ – increases SMARCA2 function in MMTV reporter cells | MG213 cells, MMTV-luciferase reporter, dexamethasone, overnight | activation, % at 9.1 µM | actives 1% (n = 370,000); in the data active = activation above about 7.8%
MITF act – activators of MITF-driven TRPM1 promoter activity in SK-MEL-5 cells | SK-MEL-5 TRPM1-promoter luciferase, 24 h; % of positive control, neutral wells = 0 | activation, % at 12.5 µM | actives 0.75% (n = 300,000);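 active = mean activation of at least 80% with every replicate also reaching 80%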
Hits are given with their value; 0 = inactive; ? = inconclusive; - = not tested or not shown. A selection: hits, their analogues and other compounds. The true share with any hit is near 4.3%.

SMILES	esBAF inh	FGF22 binding	Wnt bcat act	AF4-AF9 inh	SMARCA2 activ	MITF act
CC(C)NC(=O)N1CCCN(c2nc3ccc(Cl)cc3s2)CC1	0	0	30.8	0	0	0
Cc1ncsc1CCOC(=O)c1ccc(N2CCOCC2)c([N+](=O)[O-])c1	-	43.7	0	0	0	0
CCOC(=O)Cc1csc(NC(=O)c2ccc(S(=O)(=O)N(CCOC)CCOC)cc2)n1	-	0	37.2	0	0	0
C[C@@H]1CN([C@@H](C)CO)S(=O)(=O)c2ccc(-c3cccnc3)cc2O[C@H]1CN(C)CC1CC1	0	-	-	0	-	-
Cc1nc(C(C)NC(=O)c2cc(COc3ccc(C)c(C)c3)on2)c(C)s1 (stereo unspecified)	73	0	0	0	0	0
COc1cccc(/C=N/Nc2ccc(Cl)nn2)c1OC	-	0	0	-	0	-
CCc1ccc2nc(/N=C(\N)NC(=O)c3ccccc3)nc(C)c2c1	0	0	0	0	7.9	-
CC1(C)CC(=O)c2cnc(N3CCc4ccccc4C3)nc2C1	68.6	0	0	0	0	0
[N-]=[N+]=Nc1ccccc1C[C@@]1(C(=O)NCCN2CCOCC2)N=C(c2ccc(OCCCO)cc2)O[C@@H]1c1ccccc1	-	0	-	0	-	-
O=C(CCCCl)Nc1nc(-c2ccc3c(c2)OCCO3)cs1	0	0	0	0	0	88
CCOc1ccc2oc(C(=O)Nc3nccs3)c(C)c2c1	0	0	69	0	0	0
CC1(C)Cc2c(sc(NC(=O)C(=O)N3CCCC3)c2C(N)=O)CO1	-	0	0	0	0	0
CC(C)NC(=O)N1CC2(C1)[C@H](c1ccccc1)[C@H](CO)N2C(=O)C1CC1	-	-	-	0	-	-
Cc1c(O)c(CN2CCCCC2)cc2c3c(c(=O)oc12)CCC3	-	-	-	-	0	-
Cc1ccc(-c2cn3cccnc3n2)cc1	0	0	?	0	0	84.1
CCc1nonc1NC(=O)c1oc2ccc(F)cc2c1C	0	0	0	0	0	0
O=c1[nH]c(-c2ccccc2)cnc1-c1ccccc1	-	0	37.3	0	0	-
O=C1COc2ccc(C(=O)COC(=O)CNC(=O)c3ccco3)cc2N1	-	43	-	0	0	0
CCn1c(C)cc(/C=C2/SC(=O)N(C(C)C(=O)OC)C2=O)c1C (stereo unspecified)	0	0	47.4	0	0	?
COc1ccc(/C=N/NC(=O)c2cccnc2)cc1	0	0	0	0	0	0
CCOC(=O)c1sc(NC(=O)c2ccc(C)o2)nc1C	62.3	-	-	-	0	0
COc1ccc2c3c(n(C)c2c1)[C@@H](CO)N(C(=O)Nc1c(C)noc1C)CC31CN(CC2CC2)C1	-	0	-	0	-	-
Cc1cc(=O)n2[nH]c(-c3ccc(F)cc3)cc2n1	-	-	-	-	0	0
Cc1cc(OCc2nc(-c3cccnc3)no2)c(C)cc1Br	0	-	-	-	0	0
O=C(Nc1nc2ccccc2s1)c1ccc([N+](=O)[O-])o1	-	0	0	0	0	0
SMILES	esBAF inh	FGF22 binding	Wnt bcat act	AF4-AF9 inh	SMARCA2 activ	MITF act
CC(=O)N(C)c1cc([N+](=O)[O-])ccc1OCc1ccccc1	0	0	0	0	0	0
Cn1c(NC(=O)C2CC2)cc(=O)n(C)c1=O	0	0	0	48.9	0	0
CC(C)NC(=O)N(C)C[C@H]1OCCCC[C@@H](C)Oc2ccc(NC(=O)Nc3ccccc3)cc2C(=O)N([C@H](C)CO)C[C@@H]1C	-	0	-	0	-	-
Cc1nc(NC(=S)Nc2ccccc2)sc1C	-	43.0	79.7	0	0	0
Cc1ccccc1OCc1nc(-c2cccnc2)no1	-	46.0	0	0	0	0
Nc1ccc2c(c1)C(=O)C(=O)c1ccccc1-2	-	-	-	-	0	0
Cc1ccc(-c2nnc(SCC(=O)Nc3ccccc3F)o2)cc1	0	0	0	0	0	0
